Measurements: the supplement of paper PMC10849652
The full data set covers some 7,900 targets. This sample favours those with a hit. About 0.6% of all pairs of compound and target were hits. A number with no mark means an inactive call.

Sequence of UniProt Q9NX46 (Q9NX46 whole entry, looked up): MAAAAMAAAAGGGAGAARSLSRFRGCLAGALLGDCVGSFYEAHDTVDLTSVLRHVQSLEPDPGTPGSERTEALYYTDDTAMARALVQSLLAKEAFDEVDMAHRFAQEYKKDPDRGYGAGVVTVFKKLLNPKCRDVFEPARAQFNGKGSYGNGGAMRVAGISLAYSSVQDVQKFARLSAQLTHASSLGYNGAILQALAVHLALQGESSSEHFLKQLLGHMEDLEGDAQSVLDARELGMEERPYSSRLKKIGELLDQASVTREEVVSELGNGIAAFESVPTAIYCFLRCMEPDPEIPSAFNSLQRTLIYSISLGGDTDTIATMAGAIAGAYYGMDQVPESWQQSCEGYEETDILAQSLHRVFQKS
Sequence of UniProt Q10589 (Q10589 whole entry, looked up): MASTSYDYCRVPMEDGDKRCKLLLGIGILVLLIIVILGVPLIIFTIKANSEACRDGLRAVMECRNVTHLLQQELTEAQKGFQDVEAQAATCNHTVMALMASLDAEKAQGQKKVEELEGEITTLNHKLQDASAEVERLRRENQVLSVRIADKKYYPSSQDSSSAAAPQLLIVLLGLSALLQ
Sequence of UniProt Q9UII2 (Q9UII2 whole entry, looked up): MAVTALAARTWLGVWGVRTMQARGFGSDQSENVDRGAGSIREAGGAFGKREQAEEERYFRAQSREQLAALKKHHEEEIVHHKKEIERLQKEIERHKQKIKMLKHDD
Sequence of UniProt Q9UHQ4 (Q9UHQ4 whole entry, looked up): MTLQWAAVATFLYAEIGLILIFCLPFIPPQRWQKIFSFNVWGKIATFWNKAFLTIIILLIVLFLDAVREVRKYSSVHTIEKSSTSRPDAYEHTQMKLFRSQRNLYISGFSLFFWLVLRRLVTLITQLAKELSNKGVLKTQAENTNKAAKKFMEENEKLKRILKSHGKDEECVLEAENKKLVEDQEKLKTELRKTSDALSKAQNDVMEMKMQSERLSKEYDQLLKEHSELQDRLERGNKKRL
Sequence of UniProt P08758 (P08758 whole entry, looked up): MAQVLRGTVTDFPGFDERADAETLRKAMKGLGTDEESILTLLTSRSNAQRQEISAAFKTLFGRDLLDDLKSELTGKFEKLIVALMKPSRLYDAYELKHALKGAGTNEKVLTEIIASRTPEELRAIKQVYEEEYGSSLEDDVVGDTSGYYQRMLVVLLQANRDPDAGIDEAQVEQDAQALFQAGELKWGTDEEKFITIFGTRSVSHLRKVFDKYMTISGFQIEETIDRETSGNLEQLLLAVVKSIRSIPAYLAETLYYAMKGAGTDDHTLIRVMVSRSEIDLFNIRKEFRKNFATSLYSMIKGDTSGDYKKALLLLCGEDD
Sequence of UniProt P53367 (P53367 whole entry, looked up): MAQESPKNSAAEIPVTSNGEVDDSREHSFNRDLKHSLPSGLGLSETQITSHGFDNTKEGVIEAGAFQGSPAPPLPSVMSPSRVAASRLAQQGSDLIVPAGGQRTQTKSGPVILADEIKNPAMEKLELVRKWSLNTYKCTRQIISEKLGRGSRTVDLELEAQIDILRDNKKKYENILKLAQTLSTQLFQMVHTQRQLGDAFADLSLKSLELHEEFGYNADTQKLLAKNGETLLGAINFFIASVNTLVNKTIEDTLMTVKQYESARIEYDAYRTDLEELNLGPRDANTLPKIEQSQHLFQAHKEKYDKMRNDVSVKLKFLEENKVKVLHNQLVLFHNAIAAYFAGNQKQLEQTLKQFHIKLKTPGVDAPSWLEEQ
Sequence of UniProt P49189 (P49189 whole entry, looked up): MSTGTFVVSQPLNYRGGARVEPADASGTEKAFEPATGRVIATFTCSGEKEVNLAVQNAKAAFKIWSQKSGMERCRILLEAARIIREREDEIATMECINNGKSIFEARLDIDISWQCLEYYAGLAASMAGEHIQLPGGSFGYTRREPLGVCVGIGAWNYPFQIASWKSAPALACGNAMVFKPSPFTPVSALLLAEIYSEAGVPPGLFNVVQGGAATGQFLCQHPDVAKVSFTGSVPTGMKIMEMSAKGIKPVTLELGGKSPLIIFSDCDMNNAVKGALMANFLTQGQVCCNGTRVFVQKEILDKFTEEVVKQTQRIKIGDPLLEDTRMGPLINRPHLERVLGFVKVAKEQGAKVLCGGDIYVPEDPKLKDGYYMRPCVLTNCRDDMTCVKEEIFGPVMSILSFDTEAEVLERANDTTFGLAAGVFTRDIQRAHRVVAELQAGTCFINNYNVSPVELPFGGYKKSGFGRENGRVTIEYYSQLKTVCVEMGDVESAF
Sequence of UniProt P54709 (P54709 whole entry, looked up): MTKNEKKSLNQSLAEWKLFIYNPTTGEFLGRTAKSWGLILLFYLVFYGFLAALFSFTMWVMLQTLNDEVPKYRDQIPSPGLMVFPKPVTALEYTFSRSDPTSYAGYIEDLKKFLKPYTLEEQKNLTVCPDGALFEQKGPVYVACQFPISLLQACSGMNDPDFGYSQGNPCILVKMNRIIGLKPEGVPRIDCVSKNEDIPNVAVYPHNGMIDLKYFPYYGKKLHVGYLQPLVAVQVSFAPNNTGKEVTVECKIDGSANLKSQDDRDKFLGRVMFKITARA
Sequence of UniProt Q8N6S5 (Q8N6S5 whole entry, looked up): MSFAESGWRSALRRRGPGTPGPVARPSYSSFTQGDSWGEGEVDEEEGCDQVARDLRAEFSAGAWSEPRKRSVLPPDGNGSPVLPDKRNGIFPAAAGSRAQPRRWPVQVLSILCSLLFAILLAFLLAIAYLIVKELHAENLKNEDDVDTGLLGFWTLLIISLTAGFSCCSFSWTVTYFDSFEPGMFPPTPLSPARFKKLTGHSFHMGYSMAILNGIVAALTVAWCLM
Sequence of UniProt Q16186 (Q16186 whole entry, looked up): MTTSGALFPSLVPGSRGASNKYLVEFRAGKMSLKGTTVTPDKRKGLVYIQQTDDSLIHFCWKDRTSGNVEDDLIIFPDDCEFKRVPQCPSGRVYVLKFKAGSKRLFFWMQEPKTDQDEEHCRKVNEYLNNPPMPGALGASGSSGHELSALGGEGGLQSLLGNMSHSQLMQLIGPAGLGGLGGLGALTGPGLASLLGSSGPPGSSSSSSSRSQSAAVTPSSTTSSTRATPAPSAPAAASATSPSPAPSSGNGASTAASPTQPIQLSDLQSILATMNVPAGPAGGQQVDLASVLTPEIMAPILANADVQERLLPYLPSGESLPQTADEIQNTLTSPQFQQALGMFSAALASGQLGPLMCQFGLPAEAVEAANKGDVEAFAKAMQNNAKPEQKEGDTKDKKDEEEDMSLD
Sequence of UniProt Q13795 (Q13795 whole entry, looked up): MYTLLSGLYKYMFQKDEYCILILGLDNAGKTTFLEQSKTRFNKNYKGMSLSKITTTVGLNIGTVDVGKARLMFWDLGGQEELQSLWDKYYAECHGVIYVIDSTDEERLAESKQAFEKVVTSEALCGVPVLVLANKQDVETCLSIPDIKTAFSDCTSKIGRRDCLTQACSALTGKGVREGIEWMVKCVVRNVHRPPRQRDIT
Sequence of UniProt Q9Y679 (Q9Y679 whole entry, looked up): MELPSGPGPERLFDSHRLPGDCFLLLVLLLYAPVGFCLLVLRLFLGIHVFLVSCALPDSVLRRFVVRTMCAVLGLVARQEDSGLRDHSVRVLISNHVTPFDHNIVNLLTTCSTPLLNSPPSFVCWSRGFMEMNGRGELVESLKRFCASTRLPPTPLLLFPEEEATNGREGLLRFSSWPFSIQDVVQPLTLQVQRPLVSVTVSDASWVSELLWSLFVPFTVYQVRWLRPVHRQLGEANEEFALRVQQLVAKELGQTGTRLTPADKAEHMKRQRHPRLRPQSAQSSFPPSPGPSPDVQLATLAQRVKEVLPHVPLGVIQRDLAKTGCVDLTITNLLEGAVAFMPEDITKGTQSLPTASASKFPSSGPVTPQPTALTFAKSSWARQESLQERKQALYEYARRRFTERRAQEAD
Sequence of UniProt Q9Y312 (Q9Y312 whole entry, looked up): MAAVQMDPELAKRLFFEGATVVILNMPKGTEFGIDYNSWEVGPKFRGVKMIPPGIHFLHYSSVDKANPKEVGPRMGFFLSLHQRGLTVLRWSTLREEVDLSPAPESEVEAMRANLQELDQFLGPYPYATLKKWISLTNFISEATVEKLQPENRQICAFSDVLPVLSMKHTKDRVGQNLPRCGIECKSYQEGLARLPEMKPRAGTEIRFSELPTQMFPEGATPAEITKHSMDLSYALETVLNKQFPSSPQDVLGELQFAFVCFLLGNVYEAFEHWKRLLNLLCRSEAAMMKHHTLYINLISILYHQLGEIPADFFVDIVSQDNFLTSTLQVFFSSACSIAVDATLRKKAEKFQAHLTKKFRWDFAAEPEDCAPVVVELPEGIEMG
Sequence of UniProt P31939 (P31939 whole entry, looked up): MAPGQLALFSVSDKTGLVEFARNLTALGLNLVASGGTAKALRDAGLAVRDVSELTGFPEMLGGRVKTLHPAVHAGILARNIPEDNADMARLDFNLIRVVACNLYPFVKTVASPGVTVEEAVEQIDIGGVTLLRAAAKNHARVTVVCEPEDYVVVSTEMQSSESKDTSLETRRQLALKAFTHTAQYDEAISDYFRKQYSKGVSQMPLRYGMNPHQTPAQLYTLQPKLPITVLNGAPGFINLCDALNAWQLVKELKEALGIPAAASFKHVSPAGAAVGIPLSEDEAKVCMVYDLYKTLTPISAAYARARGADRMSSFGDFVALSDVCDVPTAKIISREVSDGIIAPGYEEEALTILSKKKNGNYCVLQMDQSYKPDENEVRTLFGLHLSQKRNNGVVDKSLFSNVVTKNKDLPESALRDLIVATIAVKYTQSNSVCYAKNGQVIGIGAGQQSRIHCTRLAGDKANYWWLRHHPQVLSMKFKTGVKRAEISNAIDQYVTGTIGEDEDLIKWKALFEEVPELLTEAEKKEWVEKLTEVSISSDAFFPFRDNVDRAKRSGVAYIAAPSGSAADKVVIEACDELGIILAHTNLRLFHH
Sequence of UniProt Q86WA6 (Q86WA6 whole entry, looked up): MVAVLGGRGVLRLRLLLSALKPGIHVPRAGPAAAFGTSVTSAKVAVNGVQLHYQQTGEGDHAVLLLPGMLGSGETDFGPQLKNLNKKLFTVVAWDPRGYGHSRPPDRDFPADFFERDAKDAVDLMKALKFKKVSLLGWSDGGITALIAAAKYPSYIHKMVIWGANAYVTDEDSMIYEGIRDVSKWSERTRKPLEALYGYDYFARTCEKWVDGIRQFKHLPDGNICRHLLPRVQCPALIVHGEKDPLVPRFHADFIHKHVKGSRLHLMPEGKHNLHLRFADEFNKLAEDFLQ

The targets below were run with C1=CC=C(C=C1)[C@H](COC2=CC3=C(C=C2)NC(=O)N3)NC(=O)C4=CC=CN(C4=O)CC5=CC(=C(C=C5)F)F (assay: log2 fold change, soluble protein after heating vs DMSO (PISA); higher = thermal stabilisation; K562 cells, 10 uM, 30 min; active = over 0.2 and 3.5 SD of the protein, either way, in both replicates (recomputed)).
How it was run: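 Quantification of soluble protein used TMTpro 16plex LC-MS/MS, with channel sums equalised. Samples were the supernatant after 21,000xg for 90 min of pooled aliquots from K562 cells (2×10^6 cells/mL) treated with 10 μM compound for 30 min, heated for 3 min over 48°C-58°C, and extracted in PBS with 0.5% NP-40 at 4°C. Values, from duplicates, describe thermal stability against control samples on a log2 fold-change scale.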
ALDH9A1 isoform 3 (UniProt P49189) showed a log2 fold change of -0.007.
With AP2A1 (UniProt O95782) the log2 fold change was -0.001.
ACP2 (UniProt P11117) was tested, and the log2 fold change was 0.027.
For ATIC (UniProt P31939), the log2 fold change was -0.023.
BTAF1 (UniProt O14981) gave a log2 fold change of 0.051.
ATP1A4 (UniProt Q13733) gave a log2 fold change of -0.084.
ADPRHL2 (UniProt Q9NX46) showed a log2 fold change of -0.09.
ABHD17A isoform 2 (UniProt Q96GS6) showed a log2 fold change of 0.029.
With ATP5IF1 (UniProt Q9UII2) the log2 fold change was 0.016.
BCCIP isoform 2 (UniProt Q9P287) was tested, and the log2 fold change was -0.031.
Work on AP2A2 isoform 2 (UniProt O94973) yielded a log2 fold change of -0.021.
BST2 (UniProt Q10589) was tested, and the log2 fold change was 0.056.
With BZW1 isoform 3 (UniProt Q7L1Q6) the log2 fold change was -0.227.
For AGPAT3 isoform 3 (UniProt Q9NRZ7), the log2 fold change was -0.012.
Work on ACO2 (UniProt Q99798) yielded a log2 fold change of 0.
Target ARAF (UniProt P10398) has a log2 fold change of -0.05.
ATP1B3 (UniProt P54709) showed a log2 fold change of 0.012.
ANXA5 (UniProt P08758) gave a log2 fold change of -0.036.
Target ARHGAP1 (UniProt Q07960) has a log2 fold change of -0.02.
Target ADH5 (UniProt P11766) has a log2 fold change of 0.026.
In the case of ARFRP1 (UniProt Q13795), the log2 fold change is reported as 0.
In the case of BLOC1S3 (UniProt Q6QNY0), the log2 fold change is reported as -0.048.
In the case of BCAP29 isoform 2 (UniProt Q9UHQ4), the log2 fold change is reported as -0.017.
BPHL (UniProt Q86WA6) showed a log2 fold change of -0.015.
Work on AUP1 (UniProt Q9Y679) yielded a log2 fold change of -0.044.
Work on ACACB (UniProt O00763) yielded a log2 fold change of -0.044.
Target BRAF (UniProt P15056) has a log2 fold change of -0.04.
ATP1A1 (UniProt P05023) gave a log2 fold change of 0.009.
Target AP2B1 isoform 2 (UniProt P63010) has a log2 fold change of 0.023.
Work on AKR1C3 (UniProt P42330) yielded a log2 fold change of 0.155.
AAR2 (UniProt Q9Y312) showed a log2 fold change of 0.024.
Work on ARFIP1 (UniProt P53367) yielded a log2 fold change of 0.04.
For ADRM1 (UniProt Q16186), the log2 fold change was 0.007.
With AASDH (UniProt Q4L235) the log2 fold change was 0.047.
Work on ARFGAP2 (UniProt Q8N6H7) yielded a log2 fold change of -0.006.
ARL6IP6 (UniProt Q8N6S5) was tested, and the log2 fold change was -0.003.
